The text below walks through data of PubChem BioAssay (NCATS).

“And” between values parts separate entries of the source, which are not always exact repeats. Identical values can stand only once. Records with an inconclusive call do not appear. Entries that show only a call come without a potency. The source made the active and inactive calls. Calls follow the shape of the dose curve; as a rule, active = well fitted cell-killing curve with a large enough effect; inconclusive = small, poorly fitted or top-dose-only effect, or effect the other way; inactive = no such curve, though single readings can be large or run the other way.
Potency is read from the fitted curve at half-maximal effect.

A short description of this experiment: Viability qHTS for spleen associated tyrosine kinase inhibitor (SYKi) naive MV4-11 cells (AID 1963823). Also: nearly all actives have a fitted effect of over 40% in size. To be noted: MV4-11 AML viability, CellTiter-Glo luminescence, 72 h; series mostly up to 45 µM. The source says: Department of Medicine, Hematology/Oncology
University Hospital Frankfurt, Germany.
Trials have shown promising clinical activity of the selective SYK inhibitor entospletinib in patients with high expressing HOXA9/MEIS1 acute leukemias. As the development of resistance mechanisms is a common problem in the use of targeted drugs, we performed a chemical library screen to identify drug sensitivities in SYK inhibitor resistant AML cells. […] Glucocorticoids are potent immunosuppressants which work in part by inhibiting the transcription of cytokine genes.
Described herein is a viability screen to look for activity in the SYK inhibitor naive cell line against four NCATS compound libraries (MIPE 5.0, NPC, NPACT, and Kinase) totaling 11372 compounds. Active hits were reacquired for confirmation and further secondary assay testing.
SEQUENCE No. (e.g., 1, 2, 3, etc.); […] (e.g., Cells, Incubation, Reagent, etc.); VALUE; DESCRIPTION.
1; Media; 2uL; white, solid-bottom Corning assay plate.
2; Compounds; 23nL; Echo acoustic dispenser.
3; Cell; 5uL; 500 cells per well.
4: Incubation; 72hr; 37 C, 5% CO2, 95% humidity.
5; Reagent; 3uL; CellTiter-Glo reagent (Promega).
6; Incubation; 10min; room temperature.
7; Detection; Luminescence; ViewLux plate reader (PerkinElmer).
NOTES (numbers refer to Sequence numbers above
1. Quantitative high-throughput screening (qHTS) of small molecule compounds was conducted on naive SYKi MV4-11 cell line.
2. Twenty-three nanoliter of small molecule compounds were added to each assay plates using the Echo acoustic dispenser (Beckman Coulter).
3. Cells were seeded into the assay plates at a final density of 500 cells in 5uL of media per well using the Multi-drop Combi dispenser.
4. Plates were covered with stainless steel gasketed lids and incubated for 72 hours at standard cell culture conditions.
5. Viability was assessed by adding 3uL of CellTiter-Glo detection reagent (Promega).
6. Plates were covered with gasket lids and incubated for 10 minutes at room temperature.
7. Luminescence was measured on a ViewLux plate reader (PerkinElmer).
A general note: In qHTS, concentration-response curves come from the screen itself.
For the molecule `OC1C(O)C(O)C(O)C(O)C1O` (stereo not given), the Potency entry was “inactive”.
As to `Cc1cc(-c2cnc(N)c3c(-c4ccc5scnc5c4)csc23)n(C)n1`, the Potency was 1.3 µM (active).
With `CCOc1ccc(-c2nc(-c3cccc4c3CCC4NCCO)no2)cc1OCC` (stereo not given), the Potency is 13 µM (active).
For `CCOC(=O)c1ccc(N)cc1`, the Potency result is “inactive”.
In the case of `CC(C)(OC1OC(CO)C(O)C(O)C1O)C1CCC(O)(CO)C2CC(=O)C(C)(O)C2C1` (stereo not given), the Potency result is “inactive”.
Regarding `O=S(=O)(c1ccc(S(=O)(=O)n2cnc3ccccc32)cc1)N1CCCCCC1`, the Potency entry was “inactive”.
In the case of `COc1ccc(-c2nc3ccc(C4=NNC(=O)CC4C)cc3[nH]2)cc1` (stereo not given), the Potency is 18.6 µM (active).
For `NC(CC1c2ccccc2Oc2ccccc21)(C(=O)O)C1CC1C(=O)O` (stereo not given), the Potency entry was “inactive”.
For the molecule `COc1cccc(CN(C(=O)CC(C)(C)C)[C@H]2C[C@H](C(=O)N3CCNCC3)N(Cc3ccc4c(c3)OCO4)C2)c1`, the Potency was 18.4 µM (active).
Turning to `CCN[C@H]1C[C@H](C)S(=O)(=O)c2sc(S(N)(=O)=O)cc21`, the Potency result is “inactive”.
Regarding `NC(=O)c1ccc([N+](=O)[O-])cc1Cl`, the Potency entry is “inactive”.
In the case of `COc1cc(N2CCOCC2)ccc1Nc1ncc(Cl)c(Nc2ccccc2NS(C)(=O)=O)n1`, the Potency is 0.103 µM (active).
As for `CN(C)CCCCC(=O)Nc1ccc(NC(=S)NC(=O)c2ccc(C(C)(C)C)cc2)cc1`, the Potency was 1.3 µM (active).
`Cc1cc(-c2nc3cc(F)ccc3s2)ccc1NC(=O)[C@@H](N)CCCCN`: the Potency was 2.31 µM (active).
On the same count and under the same terms, to `CNc1nc(-c2ccc3c(N)n[nH]c3c2)cc(N2C[C@@H](C(=O)NC3CCCCC3)CC[C@H]2C)n1` belongs 5.25 µM (active); to `O=C1CCCc2c(O)cccc21`, “inactive”.
The same measure, in the same setting: under `CC(C)NC[C@H](O)COc1ccc(CCOCC2CC2)cc1` stands “inactive”; under `CNC(C)C(=O)NC(C(=O)N1CCCC1C(=O)Nc1cccc2ncccc12)C(C)C` (stereo not given), “inactive”; under `Cc1c(N(C)C)c(=O)n(-c2ccccc2)n1C`, “inactive”.
The same measure, in the same setting: under `CC(C)(O)c1ccc2c(c1)C(=O)C[C@H]1[C@](C)(C(=O)O)CCC[C@]21C` stands “inactive”; under `COc1cc(O)cc(C)c1C(=O)OC1C(CO)OC(OC2C(O)C(O)C(O)C(O)C2O)C(O)C1O` (stereo not given), “inactive”.
`CN1CCN2c3ncccc3Cc3ccccc3C2C1` (stereo not given): the Potency result was “inactive”.
The same measure, in the same setting: under `CC1=C(CC/C(C)=C/C(=O)O)[C@@]2(C)CCCC(C)(C)C2CC1=O` (stereo not given in full) stands “inactive”; under `CN(C)C/C=C/C(=O)Nc1cccc(C(=O)Nc2ccc(Nc3nccc(-c4cccnc4)n3)cc2)c1`, 0.184 µM (active).
Consider `CC(=O)N1CCc2ccc(O)c(OC3OC(COC4OCC(O)(CO)C4O)C(O)C(O)C3O)c2C1Cc1ccc(O)cc1` (stereo not given), for which the Potency entry is “inactive”.
Take `Cc1[nH]nc2ccc(-c3cncc(OC[C@@H](N)Cc4ccccc4)c3)cc12`: the Potency is 82 nM (active) and 132 nM (active).
For `CN(C)CCOC(=O)COc1ccc(Cl)cc1`, the Potency entry is “inactive”.
As for `CC(=O)OCC(=O)Nc1cc(C#N)cc(NC(=O)COC(C)=O)c1Cl`, the Potency entry is “inactive”.
As to `Nc1c(NC/C=C\COc2cc(CN3CCCCC3)ccn2)c(=O)c1=O`, the Potency result was “inactive”.
In the case of `C=C1CCC[C@]2(C)C=C3OC(=O)C(C)=C3C[C@@H]12`, the Potency result is “inactive”.
Consider `Nc1ncnc2c1ncn2[C@@H]1O[C@H](CO)C[C@H]1O`, for which the Potency result was “inactive”.
Take `N[C@H](C(=O)O)c1ccc(O)cc1`: the Potency result was “inactive”.
`CC(C)c1cnn2c(NCc3ccccc3)cc(NCCCCCCN)nc12`: the Potency was 16.6 µM (active).
On to `COc1cc(C)c(/C=C/C(C)=C/C=C/C(C)=C/C(=O)O)c(C)c1C`, for which the Potency was 2.35 µM (active).
Turning to `C=Cc1ccc(O[C@@H]2O[C@H](CO[C@@H]3O[C@@H](C)[C@H](O)[C@@H](O)[C@H]3O)[C@@H](O)[C@H](O)[C@H]2O)cc1`, the Potency entry is “inactive”.
The same measure, in the same setting: to `O=C(O[C@H]1[C@@H]2C=CO[C@@H](O[C@@H]3O[C@H](CO)[C@@H](O)[C@H](O)[C@H]3O)[C@@H]2[C@@]2(CO)O[C@@H]12)c1ccc(O)c(O)c1` belongs “inactive”; to `CCOc1nc(NC(=O)Cc2cc(OC)ccc2OC)cc(N)c1C#N`, “inactive”; to `Cc1onc(-c2c(Cl)cccc2Cl)c1C(=O)N[C@@H]1C(=O)N2[C@@H]1SC(C)(C)[C@@H]2C(=O)O`, “inactive”.
On to `CCC(C)C1NC(=O)C(Cc2ccccc2)NC(=O)C(CCCCCC(=O)C(O)CO)NC(=O)C2CCCCN2C1=O` (stereo not given), for which the Potency was 2.43 µM (active).
For the molecule `C=C1CC[C@]2(C(=O)O[C@@H]3O[C@H](CO)[C@@H](O)[C@H](O)[C@H]3O)CC[C@]3(C)C(=CCC4[C@@]5(C)C[C@H](O)[C@@H](O[C@@H]6O[C@H](C(=O)O)[C@@H](O)[C@H](O)[C@H]6O)[C@](C)(C=O)C5CC[C@]43C)C2C1` (stereo not given in full), the viability (% of control) is 68.2% [at 9.25 µM] (inactive).
